# Laboratory results from PubChem BioAssay (NCI).
# Values joined by “and” are separate entries in the source; they are usually repeats but may differ in a detail not shown here. Equal values may be shown once. About 83,000 compounds went through this panel and 20% of them were active in at least one assay; those are over-represented in the sample as a whole.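 Plates (96-well) were seeded with cells, treated with compound at one concentration, and incubated for 48 hours before percent growth was determined.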 Active and inactive are the calls of the source. Rule for the calls: active = growth percent below 10; inactive = the rest.
# What was measured:
# Assay in all cases: NCI-60 one-dose screen, 48 h (100 = growth as untreated, 0 = no growth, -100 = all killed)
# Conditions in all cases: 10 µM unless noted
# NCI-H23 lung = tested on: NCI-H23 lung
# NCI-H226 lung = tested on: NCI-H226 lung
# NCI-H322M lung = tested on: NCI-H322M lung
# HOP-62 NSCLC = tested on: HOP-62 NSCLC
# HOP-92 NSCLC = tested on: HOP-92 NSCLC
# NCI-H522 lung = tested on: NCI-H522 lung
# A549/ATCC NSCLC = tested on: A549/ATCC NSCLC
# 786-0 renal = tested on: 786-0 renal
# COLO 205 colon = tested on: COLO 205 colon
# NCI-H460 lung = tested on: NCI-H460 lung
SMILES,growth (NCI-H23 lung),growth (NCI-H226 lung),growth (NCI-H322M lung),growth (HOP-62 NSCLC),growth (HOP-92 NSCLC),growth (NCI-H522 lung),growth (A549/ATCC NSCLC),growth (786-0 renal),growth (COLO 205 colon),growth (NCI-H460 lung)
COc1cc2nc(N3CCC[C@@H](NC(=O)C4COc5ccccc5O4)C3)nc(N)c2cc1OC (some centres undefined),99.6% (inactive) and 99.7% (inactive),102% (inactive) and 99.7% (inactive),96.1% (inactive) and 102% (inactive),107% (inactive) and 102% (inactive),87% (inactive) and 83% (inactive),96.4% (inactive) and 93.9% (inactive),95.7% (inactive) and 93.9% (inactive),97.4% (inactive) and 96.9% (inactive),108% (inactive) and 107% (inactive),
CCCCCCCCCCCCCCCCOc1ccc(C)cc1,98.2% (inactive),107% (inactive),111% (inactive),,,104% (inactive),102% (inactive),107% (inactive),111% (inactive),114% (inactive)
O=C(/C=C\c1ccnc2ccccc12)c1ccc([N+](=O)[O-])cc1,91.4% (inactive) and 63% (inactive),85.3% (inactive) and 68.5% (inactive),,104% (inactive) and 77.9% (inactive),78% (inactive) and 58% (inactive),36.7% (inactive) and 67.7% (inactive),91.5% (inactive) and 78.3% (inactive),88.8% (inactive) and 81.4% (inactive),118% (inactive) and 105% (inactive),99.7% (inactive) and 79.8% (inactive)
NC(=S)NN=C1CCC(C2CCCCC2)CC1 (centres undefined),103% (inactive) and 94.1% (inactive),89.1% (inactive) and 73% (inactive),,113% (inactive) and 111% (inactive),95.7% (inactive) and 92.3% (inactive),52.2% (inactive) and 47.2% (inactive),94% (inactive) and 99.5% (inactive),96.7% (inactive) and 91.9% (inactive),102% (inactive) and 95% (inactive),106% (inactive) and 108% (inactive)
CCN(CC)CCOc1ccc(/C=N/Nc2nc3c([nH]2)c(=O)n(C)c(=O)n3C)cc1,89.8% (inactive) and 103% (inactive),102% (inactive) and 101% (inactive),109% (inactive) and 94.1% (inactive),103% (inactive) and 108% (inactive),94.6% (inactive),84.8% (inactive) and 93.3% (inactive),,91.7% (inactive) and 107% (inactive),112% (inactive) and 111% (inactive),
Oc1ccccc1C=NCC1CCC(CN=Cc2ccccc2O)CC1 (centres undefined),78.9% (inactive),101% (inactive),80.3% (inactive),94.5% (inactive),104% (inactive),57.7% (inactive),92.2% (inactive),108% (inactive),97.3% (inactive),
O=C(O)CSCc1nc2ccccc2[nH]1,95.7% (inactive),106% (inactive),117% (inactive),120% (inactive),,104% (inactive),110% (inactive),103% (inactive),,
CC1=NN(c2ccccc2)C(=O)C1C(=O)c1ccccc1 (centres undefined),98.2% (inactive),92.6% (inactive),110% (inactive),111% (inactive),78.4% (inactive),98.5% (inactive),,101% (inactive),106% (inactive),
O=[N+]([O-])c1ccc(Oc2ccccc2)cc1,95.7% (inactive) and 105% (inactive),103% (inactive),,106% (inactive) and 95.9% (inactive),48.8% (inactive) and 77.1% (inactive),108% (inactive) and 103% (inactive),104% (inactive) and 89.5% (inactive),103% (inactive) and 106% (inactive),109% (inactive) and 110% (inactive),103% (inactive) and 102% (inactive)
CC(C)(C)c1ccc(O)c(CNC2CCCCC2)c1,96.6% (inactive) and 90.8% (inactive),96.5% (inactive) and 81.2% (inactive),,119% (inactive) and 88.9% (inactive),72.4% (inactive) and 84.3% (inactive),102% (inactive) and 84.8% (inactive),,96.1% (inactive) and 80.4% (inactive),9.74% (active) and 107% (inactive),103% (inactive) and 93.6% (inactive)
CCCCCN(CCCCC)CC(O)c1cc2c(c3ccccc13)CCCC2 (centres undefined),31.5% (inactive) and 40.8% (inactive),69.8% (inactive) and 53.2% (inactive),,36.2% (inactive) and 75.6% (inactive),-14.4% (active),53% (inactive) and 50.1% (inactive),,39.1% (inactive) and 27.2% (inactive),40.7% (inactive),
CNC(=O)c1cccnc1,,107% (inactive),110% (inactive),,109% (inactive),91.4% (inactive),92.8% (inactive),99.6% (inactive),121% (inactive),109% (inactive)
NC(=S)N/N=C(\c1ccc(Br)cc1)C1CC1,94.2% (inactive) and 87.9% (inactive),96.7% (inactive) and 87.6% (inactive),,96.4% (inactive) and 87% (inactive),83.2% (inactive) and 92.7% (inactive),98.9% (inactive),103% (inactive),113% (inactive) and 106% (inactive),98.4% (inactive) and 94.5% (inactive),
CN1CCN(CCC=C2c3ccccc3Sc3ccc(S(=O)(=O)N(C)C)cc32)CC1,84.4% (inactive) and 91% (inactive),111% (inactive) and 108% (inactive),,75.9% (inactive) and 83.8% (inactive),29.4% (inactive),44.2% (inactive) and 58.5% (inactive),69.3% (inactive) and 79.6% (inactive),41.6% (inactive) and 58.5% (inactive),-83.1% (active) and 44% (inactive),82.7% (inactive) and 82% (inactive)
Nc1nc(SC/C=C/CCl)c2[nH]cnc2n1,102% (inactive) and 98.1% (inactive),95.8% (inactive) and 131% (inactive),,106% (inactive) and 99.8% (inactive),,95.1% (inactive) and 86.7% (inactive),95.4% (inactive) and 103% (inactive),102% (inactive) and 99.1% (inactive),104% (inactive) and 116% (inactive),105% (inactive)
CC(=O)C(/C=N/C(N)=O)=C(/C)O,,111% (inactive),113% (inactive),,119% (inactive),99.6% (inactive),99.6% (inactive),104% (inactive),120% (inactive),
Cc1ccc(-c2noc(C)n2)cc1,,93.8% (inactive),,100% (inactive),92.1% (inactive),99.3% (inactive),,102% (inactive),113% (inactive),106% (inactive)
N#CCCOc1ccccc1,,110% (inactive),,95.3% (inactive),84.6% (inactive),87.7% (inactive),96.7% (inactive),98.2% (inactive),106% (inactive),105% (inactive)
O=C(O)CCCCc1ccc([N+](=O)[O-])cc1,99.6% (inactive) and 101% (inactive),120% (inactive) and 108% (inactive),,103% (inactive),77.5% (inactive) and 83.8% (inactive),91.7% (inactive) and 103% (inactive),97.6% (inactive) and 102% (inactive),102% (inactive) and 96.1% (inactive),115% (inactive) and 113% (inactive),96.1% (inactive) and 120% (inactive)
Oc1ccccc1/C=N\NC(=S)N/N=C/c1ccccc1O,62.6% (inactive) and 58.7% (inactive),68.1% (inactive) and 43.4% (inactive),,48.9% (inactive) and 71.5% (inactive),45.9% (inactive) and 62.4% (inactive),31% (inactive) and 2.87% (active),32.4% (inactive),29% (inactive) and 27.1% (inactive),65.6% (inactive) and 48.7% (inactive),19.5% (inactive) and 12.5% (inactive)
